A number with no mark means an inactive call. For part of these data: Entries with a potency or affinity are not part of this list. Calls of active or inactive are those of the source. Unless noted, how the calls were made is not given here.

Experiment [1] in a line: antimalarial activity against Dd2 strain (AID 2302;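 active means growth inhibition above 50% at the single 2 µM test dose, taken to imply half-maximal potency below 2 µM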;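 further: 0% = DMSO untreated growth and 100% = chloroquine plus artemisinin killed control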). The note with it: P. falciparum Dd2 in RBCs, LDH growth readout, 72 h; at 2 µM; hits give high values.
The nature of experiment [2]: HepG2 cytotoxicity, primary screen, cytotoxicity control for P. falciparum antimalarial project, cell-based, ATP luminescence (AID 2303;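 active means inhibition above 50%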;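 further: 0% = DMSO wells and 100% = digitonin-killed cells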). The conditions noted are these: HepG2 viability, 24-48 h, at 10 µM, hits give high values.
The target of experiment [3] is L-lactate dehydrogenase (Plasmodium falciparum (isolate CDC / Honduras)) (UniProt Q27743). The experiment can be described thus: PfLDH activity inhibition – cell lysate, 3D7 strain, counter-screen for P. falciparum growth inhibition project (AID 2304).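 Further: 0% = vehicle and 100% = reference inhibitor.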 The note with it: P. falciparum 3D7 crude extract, LDH APAD/NBT absorbance; at 2 µM; hits give high values. (The purpose of a counterscreen is to sort out artefacts and off-target activity.)
Sequence of L-lactate dehydrogenase (Plasmodium falciparum (isolate CDC / Honduras)) (Q27743 whole entry, looked up): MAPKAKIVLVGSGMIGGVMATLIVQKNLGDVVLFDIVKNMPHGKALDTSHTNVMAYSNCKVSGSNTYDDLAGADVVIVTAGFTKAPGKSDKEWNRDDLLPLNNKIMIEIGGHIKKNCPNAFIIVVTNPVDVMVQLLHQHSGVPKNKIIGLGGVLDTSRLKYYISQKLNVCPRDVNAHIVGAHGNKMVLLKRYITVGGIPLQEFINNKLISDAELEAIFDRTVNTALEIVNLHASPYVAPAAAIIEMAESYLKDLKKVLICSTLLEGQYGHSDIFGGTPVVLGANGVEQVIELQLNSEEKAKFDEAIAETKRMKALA

Experiment [4] is described as follows: inhibition of 3D7 malaria parasite growth – strain 3D7 (AID 2306).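 Further: 0% = DMSO wells and 100% = chloroquine plus artemisinin control wells.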 The note with it: P. falciparum 3D7 erythrocytic growth, LDH absorbance, 72 h; at 2 µM; hits give high values.
Experiment [5] concerns the target Calcium-dependent protein kinase 1 (Plasmodium falciparum (isolate 3D7)) (UniProt P62344). The experiment can be described thus: PfCDPK1 kinase inhibitors, biochemical, TCAMS library (AID 1159585; cut-off not given, nearly all actives have IC50 up to about 0.98 µM;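 further: inhibitors leave more ATP so luminescence rises with inhibition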). The conditions noted are these: recombinant PfCDPK1, Kinase-Glo ATP depletion luminescence.
Experiment [6] concerns the target Plasmodium falciparum protein kinase 6 (PK6, PF3D7_1337100) (UniProt Q8IDW1). The experiment is described as follows: PfPK6 kinase inhibitors, biochemical, TCAMS library (AID 1159586). The conditions noted are these: recombinant PfPK6, Kinase-Glo ATP depletion luminescence.
For experiment [7], the target named is Protein kinase 7 (PK7), Plasmodium falciparum 3D7 (PF3D7_0213400) (UniProt Q7YTF7). The experiment can be described thus: inhibition of Plasmodium PK7 catalytic activity – biochemical, TCAMS antimalarial set, Kinase-Glo luminescence (AID 1159587). The note with it: recombinant PfPK7, Kinase-Glo ATP depletion luminescence. In general terms: In Kinase-Glo more light means more ATP remaining.
Sequence of Protein kinase 7 (PK7), Plasmodium falciparum 3D7 (PF3D7_0213400) (Q7YTF7 1-343): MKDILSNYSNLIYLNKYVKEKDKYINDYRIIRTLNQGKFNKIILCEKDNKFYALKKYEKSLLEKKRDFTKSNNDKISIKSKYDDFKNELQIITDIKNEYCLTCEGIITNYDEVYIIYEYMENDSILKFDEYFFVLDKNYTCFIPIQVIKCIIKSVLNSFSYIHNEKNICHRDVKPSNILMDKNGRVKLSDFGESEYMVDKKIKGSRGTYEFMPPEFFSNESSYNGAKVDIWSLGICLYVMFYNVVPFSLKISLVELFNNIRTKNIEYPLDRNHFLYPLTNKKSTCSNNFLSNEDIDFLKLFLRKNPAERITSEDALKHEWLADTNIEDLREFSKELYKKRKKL

Experiment [8] concerns the target Calcium-dependent protein kinase 4 (Plasmodium falciparum (isolate 3D7)) (UniProt Q8IBS5). The experiment can be described thus: PfCDPK4 kinase inhibitors, biochemical, TCAMS library (AID 1159588; cut-off not given, nearly all actives have IC50 up to about 0.91 µM). The conditions noted are these: recombinant PfCDPK4, Kinase-Glo ATP depletion luminescence.

Sequence of Calcium-dependent protein kinase 4 (Plasmodium falciparum (isolate 3D7)) (Q8IBS5 whole entry, looked up): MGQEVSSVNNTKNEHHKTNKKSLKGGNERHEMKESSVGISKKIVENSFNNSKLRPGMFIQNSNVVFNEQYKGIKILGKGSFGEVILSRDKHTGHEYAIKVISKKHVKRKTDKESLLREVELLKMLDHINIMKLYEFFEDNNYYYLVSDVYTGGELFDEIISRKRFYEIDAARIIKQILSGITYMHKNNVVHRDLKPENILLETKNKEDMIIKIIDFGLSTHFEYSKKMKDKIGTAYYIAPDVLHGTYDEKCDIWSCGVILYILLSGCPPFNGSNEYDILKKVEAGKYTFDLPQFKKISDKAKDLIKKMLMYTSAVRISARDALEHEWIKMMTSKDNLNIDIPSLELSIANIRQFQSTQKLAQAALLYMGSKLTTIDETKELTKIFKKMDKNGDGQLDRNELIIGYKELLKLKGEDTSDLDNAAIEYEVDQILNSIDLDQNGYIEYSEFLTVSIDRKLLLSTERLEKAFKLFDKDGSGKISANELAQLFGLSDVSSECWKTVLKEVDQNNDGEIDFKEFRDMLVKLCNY
Sequence of Plasmodium falciparum protein kinase 6 (PK6, PF3D7_1337100) (Q8IDW1 1-305): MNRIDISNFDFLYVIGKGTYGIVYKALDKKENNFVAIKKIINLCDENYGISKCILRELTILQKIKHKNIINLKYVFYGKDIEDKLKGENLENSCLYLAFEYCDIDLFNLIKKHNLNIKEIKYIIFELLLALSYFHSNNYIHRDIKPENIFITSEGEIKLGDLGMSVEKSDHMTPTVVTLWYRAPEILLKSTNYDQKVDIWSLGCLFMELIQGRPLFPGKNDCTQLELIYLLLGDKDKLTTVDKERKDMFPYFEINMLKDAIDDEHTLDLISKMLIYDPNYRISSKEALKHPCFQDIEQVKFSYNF
Sequence of Calcium-dependent protein kinase 1 (Plasmodium falciparum (isolate 3D7)) (P62344 whole entry, looked up): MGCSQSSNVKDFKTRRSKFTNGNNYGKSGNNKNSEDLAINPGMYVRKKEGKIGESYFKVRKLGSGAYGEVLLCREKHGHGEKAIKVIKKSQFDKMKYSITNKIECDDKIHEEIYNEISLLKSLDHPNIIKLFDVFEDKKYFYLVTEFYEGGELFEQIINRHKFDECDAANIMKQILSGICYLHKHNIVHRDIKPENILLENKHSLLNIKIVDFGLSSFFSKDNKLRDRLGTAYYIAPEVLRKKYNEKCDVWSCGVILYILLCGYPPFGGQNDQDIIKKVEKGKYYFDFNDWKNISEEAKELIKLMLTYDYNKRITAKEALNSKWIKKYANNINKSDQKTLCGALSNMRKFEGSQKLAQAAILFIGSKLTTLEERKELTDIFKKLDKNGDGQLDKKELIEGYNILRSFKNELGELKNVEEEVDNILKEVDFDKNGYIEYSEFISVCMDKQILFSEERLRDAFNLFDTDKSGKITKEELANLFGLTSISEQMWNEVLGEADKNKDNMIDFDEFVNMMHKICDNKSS

As a reminder, the inhibition is the drop in the measured response relative to a control, in per cent. With `FC(F)(F)c1cnc(Sc2nnc(-c3ccco3)o2)c(Cl)c1`, the growth inhibition in experiment [1] was 97% (active); in experiment [4] it was 98% (active). Also, the inhibition in experiment [2] was -1%; in experiment [3], -4%. Also, the result in experiment [5], in experiment [6], in experiment [7] and in experiment [8] was inactive.
Consider `CC(NC(=O)c1ccc(O)c(-c2ccc(Cl)c(Cl)c2)c1)C(=O)NCCN1CCCC1` (stereo not drawn), for which the growth inhibition in experiment [1] is 9%; in experiment [4] it was 99% (active). For the same compound, the inhibition in experiment [2] was -5%; in experiment [3], -2%. Also, the outcome in experiment [5], in experiment [6], in experiment [7] and in experiment [8] was inactive.
Consider `O=[N+]([O-])c1cccc(CNCC2CCN(Cc3ccc(-c4ccccc4)cc3)CC2)c1`, for which the results for the growth inhibition in experiment [1] and in experiment [4] were 91% (active) and 101% (active), respectively. The inhibition is 28% in experiment [2] and 6% in experiment [3]. Further, the result in experiment [5], in experiment [6], in experiment [7] and in experiment [8] was inactive.
Turning to `O=C(/C=C/c1ccsc1)N1CCC(CCN2CCC(c3c[nH]c4ccccc34)CC2)CC1`, the figures for the growth inhibition in experiment [1] and in experiment [4] were 24% and 88% (active), respectively. In addition, the inhibition in experiment [2] was 37%; in experiment [3], 4%. For the same compound, the outcome in experiment [5], in experiment [6], in experiment [7] and in experiment [8] was inactive.
Turning to `CC(=O)c1sc(NC(=O)Nc2ccc(C)cc2C)nc1C`, the growth inhibition in experiment [1] is 68% (active); in experiment [4] it was 96% (active). The inhibition in experiment [2] is 5%; in experiment [3], 0%. The outcome in experiment [5], in experiment [6], in experiment [7] and in experiment [8] was inactive.
On to `CCOC(=O)c1c[nH]c2c(sc3cc(OC)ccc32)c1=O`, for which the growth inhibition in experiment [1] was 93% (active); in experiment [4], 96% (active). Also, the inhibition in experiment [2] is -6%; in experiment [3] it was 3%. Besides, the outcome in experiment [5], in experiment [6], in experiment [7] and in experiment [8] was inactive.
Regarding `COc1cc(F)c2nccc([C@@H](O)CN3CCC(NCc4cc5c(cc4F)OCCO5)CC3)c2c1`, the values for the growth inhibition in experiment [1] and in experiment [4] were 45% and 99% (active), respectively. Moreover, the inhibition is 23% in experiment [2] and -1% in experiment [3]. Moreover, the result in experiment [5], in experiment [6], in experiment [7] and in experiment [8] was inactive.
`Cc1ccc(-c2cccc3c(NC(=O)Nc4ccc5nccc(N6CCN(C)CC6)c5c4)cccc23)cn1`: the figures for the growth inhibition in experiment [1] and in experiment [4] were 89% (active) and 90% (active), respectively. The inhibition in experiment [2] was 6%; in experiment [3] it was -7%. In addition, the outcome in experiment [5], in experiment [6], in experiment [7] and in experiment [8] was inactive.
On to `Cc1csc(NC(=O)c2cn(-c3ccccc3)nc2-c2cccs2)n1`, for which the results for the growth inhibition in experiment [1] and in experiment [4] were 12% and 95% (active), respectively. The inhibition is -1% in experiment [2] and 4% in experiment [3]. For the same compound, the outcome in experiment [5], in experiment [6], in experiment [7] and in experiment [8] was inactive.
Regarding `Cc1ccc(Nc2ccnc3ccc(C(F)(F)F)cc23)cc1O`, the growth inhibition in experiment [1] is 69% (active); in experiment [4] it was 102% (active). Moreover, the results for the inhibition in experiment [2] and in experiment [3] were 23% and -6%, respectively. The result in experiment [5], in experiment [6], in experiment [7] and in experiment [8] was inactive.
In the case of `COc1ccc(NC(=O)c2cccc(Br)c2)cc1N1CCN(CCCCCCCN2CCN(c3cc(NC(=O)c4cccc(Br)c4)ccc3OC)CC2)CC1`, the figures for the growth inhibition in experiment [1] and in experiment [4] were 93% (active) and 99% (active), respectively. In addition, the inhibition in experiment [2] was 97% (active); in experiment [3], 0%. Further, the result in experiment [5], in experiment [6], in experiment [7] and in experiment [8] was inactive.
For `CN(C)CCC=C1c2ccccc2Sc2c(O)cc(Cl)cc21`, the growth inhibition in experiment [1] is 80% (active); in experiment [4], 100% (active). The inhibition was 8% in experiment [2] and -9% in experiment [3]. Also, the result in experiment [5], in experiment [6], in experiment [7] and in experiment [8] was inactive.
In the case of `Cc1cc(F)ccc1Nc1nc(N(C)c2ccccc2)c2cccc(OCCO)c2n1`, the growth inhibition in experiment [1] is 94% (active); in experiment [4], 95% (active). Further, the values for the inhibition in experiment [2] and in experiment [3] were 34% and 0%, respectively. Further, the outcome in experiment [5], in experiment [6], in experiment [7] and in experiment [8] was inactive.
As to `Cc1ccccc1C1CCN(C2CCC(NC(=O)c3ccc(-c4ccccc4)s3)CC2)CC1` (stereo not drawn), the growth inhibition in experiment [1] is 84% (active); in experiment [4], 101% (active). The values for the inhibition in experiment [2] and in experiment [3] were 26% and 0%, respectively. Also, the result in experiment [5], in experiment [6], in experiment [7] and in experiment [8] was inactive.
In the case of `Fc1ccc(-c2csc3ncnc(Cl)c23)cc1`, the growth inhibition in experiment [1] was 95% (active); in experiment [4], 94% (active). Further, the figures for the inhibition in experiment [2] and in experiment [3] were 3% and -1%, respectively. Also, the result in experiment [5], in experiment [6], in experiment [7] and in experiment [8] was inactive.
Turning to `Cc1nc2nc(N)nc(N)c2c(C)c1Cc1cccc(C#N)c1`, the growth inhibition was 1% in experiment [1] and 97% (active) in experiment [4]. Besides, the inhibition in experiment [2] was 64% (active); in experiment [3], 1%. The outcome in experiment [5], in experiment [6], in experiment [7] and in experiment [8] was inactive.
On to `COc1ccc(N2C(=O)C3C(C2=O)C2(C)c4ccccc4C3(C)c3ccccc32)c([N+](=O)[O-])c1` (stereo not drawn), for which the values for the growth inhibition in experiment [1] and in experiment [4] were 54% (active) and 99% (active), respectively. Besides, the inhibition is 11% in experiment [2] and 7% in experiment [3]. Besides, the outcome in experiment [5], in experiment [6], in experiment [7] and in experiment [8] was inactive.
`CC(Oc1ccc(C(=O)c2ccc(F)cc2)cc1)C(=O)N1CCc2ccccc21` (stereo not drawn): the growth inhibition in experiment [1] and in experiment [4] was 95% (active) each time. For the same compound, the inhibition in experiment [2] was 9%; in experiment [3] it was 1%. Further, the outcome in experiment [5], in experiment [6], in experiment [7] and in experiment [8] was inactive.
Take `Oc1ccc(CCCc2cc(Oc3c(I)cc(CCc4ncc[nH]4)cc3I)ccc2O)cc1`: the growth inhibition is 7% in experiment [1] and 95% (active) in experiment [4]. In addition, the results for the inhibition in experiment [2] and in experiment [3] were 26% and -9%, respectively. Also, the outcome in experiment [5], in experiment [6], in experiment [7] and in experiment [8] was inactive.
Take `Clc1ccc(CNc2nc(NCCc3cnc[nH]3)nc(NC3CCCCC3)n2)cc1`: the growth inhibition is 1% in experiment [1] and 100% (active) in experiment [4]. Further, the inhibition in experiment [2] was -5%; in experiment [3] it was -3%. The outcome in experiment [5], in experiment [6], in experiment [7] and in experiment [8] was inactive.
Take `Cn1nc(-c2cccc(CNCCc3cccs3)c2)c2cnc(NC3CCCC3)nc21`: the growth inhibition in experiment [1] was -1%; in experiment [4], 97% (active). Moreover, the inhibition was 8% in experiment [2] and -1% in experiment [3]. The result in experiment [5], in experiment [6], in experiment [7] and in experiment [8] was inactive.

Values taken from PubChem BioAssay.
